Among the data in PubChem BioAssay (NCI) are growth values, retold here.

About 83,000 compounds went through this panel and 20% of them were active in at least one assay; those are over-represented in the sample as a whole.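 Results are percent growth after 48 hours of single-concentration exposure. 100 means growth as in untreated cells, lower positive values show inhibition; negative values down to -100 show cell death.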 Active and inactive are the calls of the source. Rule for the calls: active = growth percent below 10; inactive = the rest.

In the assay the test system is 786-0 renal. The assay is described as follows: NCI-60 one-dose screen, 48 h (100 = growth as untreated, 0 = no growth, -100 = all killed). Conditions: 10 µM unless noted.
For the compound `C=C1C(=O)O[C@H]2[C@H]1CC/C(COC(=O)NCc1ccc(Cn3c(=O)sn(CCCC)c3=O)cc1)=C\CC[C@@]1(C)O[C@@H]21`, the growth was 41.8% (inactive).

Regarding `O=C(Nc1ncc(Cc2ccccc2)s1)c1cc(-c2ccccc2)nc2ccccc12`, the growth was 105% (inactive). `CC(=O)Oc1ccccc1C(=O)N(Cc1ccc2c(Cl)cc(Cl)c(O)c2n1)c1ccccc1`: the growth was 59.1% (inactive). Then `O=C(Nc1ccccc1)Nc1ccccc1CNc1nc(Nc2ccc(OCCN3CCCC3)cc2)ncc1Cl`, with 9.35% (active); and `C#Cc1ccc(NC(=O)Cc2ccc(/C=C/C(=O)c3nccn3C)cc2)cc1`, with 30% (inactive); and `O=C(O)c1nn(-c2ccc(Cl)cc2)nc1N1CCCC1`, with 100% (inactive).

Regarding `CCc1ccc(Cc2cnc(NC(=O)c3cc(C)oc3C)s2)cc1`, the growth is 41.2% (inactive).

As to `O=C(NCCN1CCOCC1)c1cncnc1Nc1ccc2c(ccn2Cc2ccccn2)c1`, the growth was 98.5% (inactive). `CC/C(=C(/c1ccc(Cl)cc1)c1ccc(OCCN2CCCCCC2)cc1)c1ccccc1`: the growth was 85.2% (inactive).

For `CC(=O)OCC(=O)O[C@@H]1C[C@]2(C(C)C)O[C@@]1(C)[C@@H]1CC[C@@H](C)[C@H]1[C@@H]2OC(=O)/C=C/c1ccccc1`, the growth is 66.3% (inactive). In the case of `COc1ccc(C(=O)/C=C/c2ccc(C)cc2)cc1S(N)(=O)=O`, the growth is 40.8% (inactive). Take `Cc1ccc(Nc2oc(-c3ccccc3)nc2[P+](c2ccccc2)(c2ccccc2)c2ccccc2)cc1`: the growth was -77.5% (active). As to `COc1ccc(N/N=C/c2ccc3c(c2)Sc2ccccc2N3C)cc1`, the growth is 88.4% (inactive). As to `COc1ccc(N2C(=O)/C(=C/C(Cl)=C/c3ccc([N+](=O)[O-])cc3)SC2=S)cc1`, the growth is -77.7% (active). For `COc1ccc(C2=C/C(=C\c3ccccc3O)C(=O)N2Cc2ccccc2)cc1`, the growth was 90% (inactive). On to `COC(=O)[C@H]1Cc2c([nH]c3ccccc23)[C@H](c2ccc3c(c2)OCO3)N1`, for which the growth is 98.5% (inactive).

Regarding `O=C(Nc1ncc(Cc2ccccc2)s1)c1ccc2c(c1)OCCO2`, the growth was 33.1% (inactive). Then `CC(=O)CC(=O)c1ccccc1.[Cu+2]`, with 107% (inactive); and `COC1CC(O)C2=C(CC3C(/C(C)=C\CC=C(C)C)CCC3(C)O2)C1=O` (configuration not stated), with 103% (inactive); and `Nc1c(C(=O)c2ccc(Cl)cc2)sc(Nc2ccccc2)c1-c1nc2ccccc2s1`, with 8.1% (active). On to `C=CC(=O)Nc1ccc2ncnc(Nc3cccc(NS(=O)(=O)CCC)c3Cl)c2c1`, for which the growth is 42.4% (inactive). For the compound `CCN1C(=O)N(CC)C2C1NC(=S)N2/N=C/C=C/c1ccccc1` (configuration not stated), the growth was 25.6% (inactive).

Take `Oc1cccc2c1NCCC2`: the growth is 26.6% (inactive). Then `CCOC(=O)c1cnc2sc(-c3ccc(OC)cc3)nc2c1Cl`, with 115% (inactive).

As to `Cc1ccc2nc(/C=C/c3ccc(N(C)C)cc3)cc(C)c2c1`, the growth was 35.1% (inactive). Then `C=CCOC(=O)C1=C(C)N(CC)C(=O)N(CC)C1c1c(Cl)n(C)c2ccccc12` (configuration not stated), with 91.9% (inactive); and `C=C(C)[C@@H]1CC[C@]2(COC(=O)c3cccnc3)CC[C@]3(C)[C@H](CC[C@@H]4[C@@]5(C)CCCN(C(=O)c6cccnc6)C(C)(C)[C@@H]5CC[C@]43C)[C@@H]12`, with 45.1% (inactive); and `COc1ccc(C2=NN3C(C2)c2cc(Br)ccc2OC3c2ccncc2)cc1` (configuration not stated), with 92.6% (inactive). For `C=CC(=O)NCc1cccc(Nc2ncc(Br)c(NCCCNC(=O)C3CCC3)n2)c1` the value was -35.2% (active); for `O=C(O)/C=C/c1cn(-c2ccccc2)nc1-c1ccc(F)cc1`, 96.1% (inactive); for `CCNCCNc1c(C)c(-c2ccc(C(F)(F)F)cc2)c(C#N)c2nc3ccccc3n12`, 77% (inactive). With `O=C1CCc2c(sc3[nH]c(=S)n(-c4cc(C(F)(F)F)cc(C(F)(F)F)c4)c(=O)c23)C1`, the growth is 18.1% (inactive). Consider `COc1cc2cc(Oc3ccc(NC(=O)Nc4ccc(F)c(C(F)(F)F)c4)cc3)c(C)nc2cc1OCCN1CCCCC1`, for which the growth was 61.9% (inactive).

Regarding `Cc1ccc2c(c1)CC(O)CC1C(=O)N(CCO)CC(=O)N21` (configuration not stated), the growth was 104% (inactive). For `CC(C)(C)CC(C)(C)Nc1c(-c2c(O)c3ccccc3oc2=O)nc2sccn12` the value was 109% (inactive); for `O=C1NC(=O)C(=Cc2cc(-c3ccc(Cl)cc3)n(-c3ccccc3)n2)C(=O)N1`, 82.5% (inactive); for `CCOC(=O)c1c2c(n3ccc(NC(=O)CCN4CCCC4)cc13)C(=O)c1ncccc1C2=O`, -88.2% (active).
